Source: PubChem BioAssay (Tox21)
Inconclusive results are not listed. The source made the active and inactive calls. Unless noted, calls follow the shape of the dose curve; as a rule, active = well fitted curve in the direction sought with a large enough effect in the repeat runs; inconclusive = weak or mixed curves; inactive = no such curve, though single readings can be large; an effect the other way counts as inactive or inconclusive.

Assays:
[1] = A CellTox Green Cytotoxicity Assay to monitor cytotoxicity in HEK293 cells - 32 hour (AID 1224881); also: nearly all actives have a fitted effect of over 40% in size
Method in brief: (§1)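 Dead-cell fluorescence measured kinetically: asymmetric cyanine dye, HEK293, 600 cells/well, 5 h settle, 23 nL cpd/DMSO, 37 C, reads 0–40 h every 8 h.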

[2] = A CellTox Green Cytotoxicity Assay to monitor cytotoxicity in HepG2 cells - 0 hour (AID 1224882); also: nearly all actives have a fitted effect of over 35% in size
Method in brief: (§2)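 First, HepG2 cells (600/well) mixed with reagent were plated; second, after 5 h at 37 C they received compounds via pintool; third, fluorescence was measured at 0 h through 40 h at 8 h intervals.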

[3] = A CellTox Green Cytotoxicity Assay to monitor cytotoxicity in HepG2 cells - 32 hour (AID 1224883); also: nearly all actives have a fitted effect of over 50% in size
Method in brief: as §2

[4] = A CellTox Green Cytotoxicity Assay to monitor cytotoxicity in HEK293 cells - 8 hour (AID 1224884); also: nearly all actives have a fitted effect of over 35% in size
Method in brief: as §1

[5] = qHTS RealTime-Glo MT Cell Viability Assay in HEK293 cells - 24 hour (AID 1224886); also: top concentration of the series differs between compounds; nearly all actives have a fitted effect of over 50% in size
Method in brief: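 Luminescence generated by NanoLuc from substrate produced by living HEK293 cells served as the viability signal. Each value reflects the reading at its stated time point during continuous 40 h compound exposure at 37 C.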

[6] = qHTS RealTime-Glo MT Cell Viability Assay in HEK293 cells - 8 hour (AID 1224887); also: top concentration of the series differs between compounds; nearly all actives have a fitted effect of over 50% in size
Method in brief: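 600 HEK293 cells per well, dispensed already mixed with RealTime-Glo MT reagents. Compound dosing came 5 h later. The same wells were read for luminescence at 0, 8, 16, 24, 32 and 40 h of exposure at 37 C.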

[7] = A CellTox Green Cytotoxicity Assay to monitor cytotoxicity in HEK293 cells - 16 hour (AID 1224888); also: nearly all actives have a fitted effect of over 35% in size
Method in brief: as §1

[8] = qHTS RealTime-Glo MT Cell Viability Assay in HepG2 cells - 0 hour (AID 1224889); also: nearly all actives have a fitted effect of over 50% in size
Method in brief: (§3)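 Tox21 10K library screened in qHTS format on HepG2 cells carrying RealTime-Glo reagents. Compounds were added after a 5 h preincubation, and the luminescent signal from continuous culture was measured repeatedly during 40 h treatment.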

[9] = qHTS assay to identify small molecule antagonists of the estrogen receptor alpha (ER-alpha) signaling pathway using the BG1 cell line in the presence of 0.1 nM 17-beta-estradiol - cell viability counter screen (AID 1259241); also: nearly all actives have a fitted effect of over 40% in size
Method in brief: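 Following 5 days in phenol red-free medium with charcoal-stripped serum, VM7Luc4E2 cells received test compounds alongside 0.1 nM 17beta-estradiol (final) at 37C for 22 hr. Live cells were then quantified via protease-substrate fluorescence.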

[10] = qHTS assay to identify small molecule antagonists of the androgen receptor (AR) signaling pathway using the MDA cell line in the presence of 0.5 nM R1881 - cell viability counter screen (AID 1259242); also: nearly all actives have a fitted effect of over 45% in size
Method in brief: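 qHTS format. MDA-kb2 (MMTV-luc, AR/GR responsive) + cpd + 0.5 nM R1881 final, 16 hr 37C/0% CO2 → CellTiter-Fluor 30 min → fluorescence intensity.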

[11] = qHTS assay to identify small molecule HDAC inhibitors (AID 1259364);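 also: wild-type HCT-116 cells with endogenous class I/II HDAC activity; top concentration of the series differs between compounds; nearly all actives have a fitted effect of over 45% in size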
Method in brief: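 Quantitative high-throughput format: overnight-seeded HCT-116 cells got compounds for 2 hr at 37C; HDAC-Glo I/II reagent added, 30 min RT, luminescence measured.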

[12] = qHTS assay to identify small molecule HDAC inhibitors - cell viability counter screen (AID 1259365)
Method in brief: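 HCT-116 wild-type, overnight attachment; 2hr drug exposure, 37C; CellTiter-Glo luminescent ATP readout after 30min RT.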

[13] = qHTS assay to identify small molecule agonists of the sonic hedgehog signaling (Shh) pathway - cell viability counter screen (AID 1259366); also: nearly all actives have a fitted effect of over 50% in size; also: potency is read from the fitted curve at half-maximal effect
Method in brief: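 Compounds in DMSO were pin-transferred onto 3T3 Gli1-Luc cells that had settled 4hr; plates then stood 24hr at 37C and 5% CO2. One hour before the end, CellTiter-Fluor was added and fluorescence recorded.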

[14] = qHTS assay to identify small molecule agonists of the sonic hedgehog signaling (Shh) pathway (AID 1259368; calls by dose curve;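 also: NIH/3T3-derived 3T3Gli1-Luc cells carrying a stable Gli1-driven firefly luciferase reporter; series mostly up to about 92 µM; nearly all actives have a fitted effect of over 15% in size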)
Method in brief: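 Quantitative high-throughput format using a Gli1-driven firefly luciferase reporter line derived from NIH/3T3 cells. After a 24 hr compound treatment at 37 C and 5% CO2, luminescence reported Gli1 response element activity.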

[15] = qHTS RealTime-Glo MT Cell Viability Assay in HepG2 cells - 16 hour (AID 1224885); also: nearly all actives have a fitted effect of over 50% in size
Method in brief: as §3

[16] = A CellTox Green Cytotoxicity Assay to monitor cytotoxicity in HepG2 cells - 8 hour (AID 1224890); also: nearly all actives have a fitted effect of over 45% in size
Method in brief: as §2

[17] = molecular target: Estrogen receptor (Homo sapiens) (UniProt P03372); assay: qHTS assay to identify small molecule antagonists of the estrogen receptor alpha (ER-alpha) signaling pathway using the BG1 cell line in the presence of 0.1 nM 17-beta-estradiol (AID 1259244); also: nearly all actives have a fitted effect of over 50% in size
Chain of Estrogen receptor (Homo sapiens) (P03372 whole entry, looked up): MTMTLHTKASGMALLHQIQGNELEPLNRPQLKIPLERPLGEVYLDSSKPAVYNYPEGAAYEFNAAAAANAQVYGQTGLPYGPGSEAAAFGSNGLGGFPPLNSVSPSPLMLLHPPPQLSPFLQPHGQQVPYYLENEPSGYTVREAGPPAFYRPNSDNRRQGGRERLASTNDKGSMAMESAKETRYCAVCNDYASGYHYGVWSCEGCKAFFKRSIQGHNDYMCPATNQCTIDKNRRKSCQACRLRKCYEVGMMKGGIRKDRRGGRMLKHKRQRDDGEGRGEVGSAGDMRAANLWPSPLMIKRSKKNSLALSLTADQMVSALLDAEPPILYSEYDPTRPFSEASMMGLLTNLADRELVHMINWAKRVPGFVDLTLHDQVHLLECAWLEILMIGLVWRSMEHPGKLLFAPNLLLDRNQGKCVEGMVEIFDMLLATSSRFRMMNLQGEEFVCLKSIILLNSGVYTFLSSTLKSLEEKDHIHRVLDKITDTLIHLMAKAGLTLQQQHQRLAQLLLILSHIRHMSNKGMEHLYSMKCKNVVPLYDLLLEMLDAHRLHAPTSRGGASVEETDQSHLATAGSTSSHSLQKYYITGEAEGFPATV
Method in brief: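 Reporter is a stably transfected luciferase under four estrogen responsive elements in VM7Luc4E2 cells expressing native full-length ER-alpha; inhibition of 0.1 nM (final) 17beta-estradiol-driven signal over 22 h is read by luminescence.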

[18] = qHTS assay to identify small molecule antagonists of the sonic hedgehog signaling (Shh) pathway - cell viability counter screen (AID 1259367); also: nearly all actives have a fitted effect of over 55% in size
Method in brief: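 Fluorescence read-out (CellTiter-Fluor, 1 hr at 37C) taken after 23 hr compound treatment of 3T3 Gli1-Luc cells stimulated with conditioned medium. Cells were seeded at 2,000 per well and pre-incubated 4 hr.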

[19] = qHTS assay to identify small molecule phospholipidosis (PLD) inducers (AID 1259344; active = well fitted curve in the direction sought with a large enough effect; an effect the other way counts as inactive or inconclusive)
Method in brief: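 Read-out is LipidTOX Red fluorescence (ex 595/em 615) imaged in HepG2 cells after 24 h compound exposure at 37 C, with Hoechst nuclear counterstain (ex 352/em 461) allowing per-cell normalisation.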

Measured: Potency

COc1cccc(C(=O)NN(C(=O)c2cc(C)cc(C)c2)C(C)(C)C)c1C
active: [13] 13.7 µM
not listed: [15] | [16] | [17] | [18] | [19]
inactive: all other assays above

ClC(Cl)Br
not listed: [5] | [7] | [10] | [13] | [14] | [19]
inactive: all other assays above

NC1=NC(=O)C(c2ccccc2)O1 (configuration not stated)
not listed: [8] | [15] | [17]
inactive: all other assays above

O=[N+]([O-])c1ccc2c3c(cccc13)CC2
not listed: [7] | [10] | [13] | [15] | [19]
inactive: all other assays above

CCN(CC)C(=O)[C@@H]1C=C2c3cccc4[nH]cc(c34)C[C@H]2N(C)C1
not listed: [5] | [7] | [9] | [13] | [16] | [18]
inactive: all other assays above

CC(C=O)Cc1ccc2c(c1)OCO2 (configuration not stated)
not listed: [5] | [8] | [11] | [17] | [19]
inactive: all other assays above

ClCC(Cl)(Cl)Cl
not listed: [10] | [15] | [18] | [19]
inactive: all other assays above

O=C1CN2CCOC2(c2ccccc2Cl)c2cc(Cl)ccc2N1 (configuration not stated)
not listed: [11] | [15] | [18] | [19]
inactive: all other assays above

CCC/C(=N\OCC)C1=C(O)CC(CC(C)SCC)CC1=O (configuration not stated)
not listed: [5] | [7] | [8] | [13] | [18] | [19]
inactive: all other assays above
